Source: PubChem BioAssay AID1159580 (chemical genetic matrix, 2015)
Where “and” joins values, the source holds several entries; their conditions need not be identical. Equal values may be shown once. Out of some 5,500 compounds screened, about 2,000 (36%) were called active. Not shown: some 18% with an inconclusive outcome. Cut-off read from the data, not from the text of the source: active = normalized growth mostly below about 0.91 (no sharp cut-off); inconclusive = no clear call, values can overlap the other calls; inactive = mostly above about 0.92. The list shows a part of the results.

Assay: chemical genetic growth profiling, strain panel (AID 1159580);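 note: tested at 20 µM; growth read once vehicle control cultures reached saturation at 30 °C; 1 = growth at the plate median or of vehicle wells; lower values mean less growth of the strain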
Conditions: S. cerevisiae deletion strains, growth OD

Measured: normalized growth

CC1(C)C2CC[C@]3(C)C(C(=O)C=C4[C@@H]5C[C@@](C)(C(=O)O)CC[C@]5(C)CC[C@]43C)[C@@]2(C)CC[C@@H]1OC(=O)CCC(=O)O (stereo partly drawn)
inactive: locus YAL021C, strain ccr4, hits give low values 0.968 | locus YAL026C, strain drs2, hits give low values 0.981 | locus YAL030W, strain snc1, hits give low values 1 | locus YBL061C, strain skt5, hits give low values 0.99 | locus YBR009C, strain hhf1, hits give low values 1 | locus YBR021W, strain FUR4, hits give low values 0.981 | locus YBR023C, strain chs3, hits give low values 0.983 | locus YBR171W, strain sec66, hits give low values 0.975 | locus YBR229C, strain ROT2, hits give low values 1 | locus YBR231C, strain swc5, hits give low values 0.996 | locus YBR279W, strain paf1, hits give low values 0.976 | locus YCL011C, strain gbp2, hits give low values 0.963 | locus YCL016C, strain dcc1, hits give low values 0.979 | locus YCL029C, strain bik1, hits give low values 0.973 | locus YCL069W, strain vba3, hits give low values 1.02 | locus YCR088W, strain abp1, hits give low values 0.985 | locus YDL005C, strain med2, hits give low values 0.994 | locus YDL035C, strain GPR1, hits give low values 0.968 | locus YDL040C, strain nat1, hits give low values 0.988 | locus YDL074C, strain BRE1, hits give low values 1.02 | locus YDL101C, strain DUN1, hits give low values 1 | locus YDL134C, strain PPH21, hits give low values 0.966 | locus YDL185W, strain tfp1, hits give low values 0.958 | locus YDL192W, strain arf1, hits give low values 0.989 | locus YDR001C, strain nth1, hits give low values 0.983 | locus YDR069C, strain doa4, hits give low values 0.938 | locus YDR101C, strain arx1, hits give low values 0.994 | locus YDR137W, strain rgp1, hits give low values 0.911 | locus YDR159W, strain sac3, hits give low values 0.909 | locus YDR162C, strain NBP2, hits give low values 0.954 | locus YDR195W, strain ref2 1 | locus YDR297W, strain sur2, hits give low values 0.995 | locus YDR318W, strain mcm21, hits give low values 0.972 | locus YDR334W, strain swr1, hits give low values 0.991 | locus YDR335W, strain msn5, hits give low values 0.979 | locus YDR388W, hits give low values 1 | locus YDR392W, strain spt3, hits give low values 0.873 | locus YDR502C, strain sam2, hits give low values 0.99 | locus YEL003W, strain gim4, hits give low values 0.992 | locus YEL037C, strain rad23, hits give low values 0.986 | locus YEL061C, strain CIN8 (second series), hits give low values 0.988 | locus YEL061C, strain CIN8, hits give low values 0.999 | locus YER015W, strain faa2, hits give low values 0.989 | locus YER016W, strain bim1, hits give low values 0.975 | locus YER110C, hits give low values 0.982 | locus YER111C, strain swi4, hits give low values 0.968 | locus YER155C, strain BEM2 (second series), hits give low values 1.02 | locus YER155C, strain BEM2, hits give low values 1 | locus YER167W, strain BCK2, hits give low values 0.99 | locus YFR010W, strain ubp6, hits give low values 1.01 | locus YGL078C, strain dbp3, hits give low values 0.98 | locus YGL086W, strain mad1, hits give low values 0.999 | locus YGL167C, strain pmr1, hits give low values 0.987 | locus YGL173C, strain kem1, hits give low values 0.999 | locus YGL227W, strain vid30, hits give low values 0.982 | locus YGL240W, strain doc1, hits give low values 0.992 | locus YGL248W, strain PDE1, hits give low values 1.02 | locus YGL253W, strain hxk2, hits give low values 0.963 | locus YGR078C, strain PAC10, hits give low values 1.03 | locus YGR135W, strain pre9, hits give low values 0.96 | locus YGR229C, strain SMI1, hits give low values 0.999 | locus YGR252W, strain gcn5, hits give low values 1.04 | locus YHR013C, strain ard1, hits give low values 0.995 | locus YHR027C, strain rpn1, hits give low values 1 | locus YHR030C, strain SLT2, hits give low values 0.984 and 1.06 | locus YHR079C, strain IRE1 (second series), hits give low values 0.979 | locus YHR079C, strain IRE1, hits give low values 1.08 | locus YHR094C, strain hxt1, hits give low values 0.987 | locus YHR129C, strain ARP1, hits give low values 0.991 | locus YHR142W, strain chs7, hits give low values 0.955 | locus YHR200W, strain rpn10, hits give low values 0.958 | locus YIL066C, strain RNR3, hits give low values 0.983 | locus YIL073C, strain SPO22, hits give low values 0.91 | locus YIL125W, strain kgd1, hits give low values 1 | locus YIR030C, strain dcg1, hits give low values 0.98 | locus YJL092W, strain hpr5, hits give low values 1 | locus YJL095W, strain BCK1 (second series), hits give low values 1 | locus YJL095W, strain BCK1, hits give low values 1.03 | locus YJL115W, strain asf1, hits give low values 0.983 | locus YJL129C, strain trk1, hits give low values 0.936 | locus YJL134W, strain LCB3, hits give low values 0.99 | locus YJL154C, strain vps35, hits give low values 0.987 | locus YJL164C, strain tpk1, hits give low values 0.982 | locus YJL166W, strain qcr8, hits give low values 0.999 | locus YJL168C, strain set2, hits give low values 0.997 | locus YJL187C, strain SWE1 (second series), hits give low values 1.02 | locus YJR043C, strain POL32, hits give low values 1.01 | locus YJR066W, strain TOR1, hits give low values 1.01
